High-throughput results deposited in PubChem BioAssay by National Center for Advancing Translational Sciences (NCATS).
Compounds with a hit are over-represented: about 7.6% of the library has one in this group of screens.
SW480 rereplic – A quantitative high throughput screen for small molecules that induce DNA re-replication in SW480 colon adenocarcinoma cells; actives 1.8% (n = 340,000); Potency, µM (highest dose often 46.1 µM), for inactives: at the highest dose re-replication activation, usual class: activators; SW480 DNA re-replication, Hoechst DNA content imaging, 48 h; also: potency is read from the fitted curve at half-maximal effect; % of control where 0% means no effect; nearly all actives have a fitted effect of over 55% in size
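Hoechst fluorescence of nuclei (405 nm excitation, 500-530 nm emission) measured by plate-scanning imager after 48 hr compound exposure at 37 C; re-replication scored as increased number of nuclei with elevated intensity.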
hERG WT inh – qHTS for Inhibitors of KCHN2 3.1: Wildtype qHTS. U2OS, BacMam KCNH2, thallium flux FluxOr; hits give low values. activity change, % at 1.84 µM. Voltage-gated inwardly rectifying potassium channel KCNH2 (Homo sapiens), Q12809. actives 0.37% (n = 340,000);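 active = maximum activity change below -70%; inconclusive = maximum activity change between -70% and -50%; inactive = maximum activity change above -50%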; also: % is scaled to controls: 0 for no effect and ±100 for the full control effect
Target sequence (Q12809 whole entry, looked up): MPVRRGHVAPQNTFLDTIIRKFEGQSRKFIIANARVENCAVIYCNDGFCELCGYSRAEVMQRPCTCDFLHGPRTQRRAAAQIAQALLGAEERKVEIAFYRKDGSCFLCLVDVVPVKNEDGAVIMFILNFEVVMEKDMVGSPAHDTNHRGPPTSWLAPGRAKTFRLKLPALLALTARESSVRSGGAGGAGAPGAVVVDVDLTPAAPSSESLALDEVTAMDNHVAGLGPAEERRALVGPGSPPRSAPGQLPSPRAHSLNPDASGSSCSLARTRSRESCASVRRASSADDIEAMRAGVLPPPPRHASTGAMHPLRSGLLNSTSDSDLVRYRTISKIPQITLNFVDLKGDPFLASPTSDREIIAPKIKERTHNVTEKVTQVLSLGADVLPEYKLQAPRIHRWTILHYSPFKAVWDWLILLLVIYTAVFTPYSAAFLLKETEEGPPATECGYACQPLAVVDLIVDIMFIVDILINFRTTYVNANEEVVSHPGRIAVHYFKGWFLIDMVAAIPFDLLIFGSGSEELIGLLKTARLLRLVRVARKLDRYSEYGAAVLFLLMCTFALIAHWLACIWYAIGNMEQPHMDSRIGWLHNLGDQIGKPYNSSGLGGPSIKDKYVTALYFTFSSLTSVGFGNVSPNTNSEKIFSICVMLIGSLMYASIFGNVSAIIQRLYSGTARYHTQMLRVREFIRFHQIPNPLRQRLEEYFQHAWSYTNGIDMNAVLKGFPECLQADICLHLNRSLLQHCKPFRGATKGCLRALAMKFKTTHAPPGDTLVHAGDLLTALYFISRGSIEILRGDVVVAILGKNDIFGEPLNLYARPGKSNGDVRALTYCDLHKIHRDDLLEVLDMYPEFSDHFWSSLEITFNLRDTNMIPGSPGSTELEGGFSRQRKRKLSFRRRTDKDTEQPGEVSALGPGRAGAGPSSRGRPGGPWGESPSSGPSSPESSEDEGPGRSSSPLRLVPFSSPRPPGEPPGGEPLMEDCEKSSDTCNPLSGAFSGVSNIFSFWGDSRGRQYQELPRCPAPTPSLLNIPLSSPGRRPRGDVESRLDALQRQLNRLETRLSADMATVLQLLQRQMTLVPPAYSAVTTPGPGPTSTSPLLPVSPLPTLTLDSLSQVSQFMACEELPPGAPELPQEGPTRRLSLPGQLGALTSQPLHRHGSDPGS
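U2OS cells transduced with wild-type KCNH2 virus are loaded with FluxOr dye for 45 min, and thallium flux is measured in kinetic reads before and after stimulation buffer. Rate constants are normalized to DMSO controls.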
KB-V1 MDR tox – qHTS assay for MDR1-selective chemotherapeutics: Primary screen using the drug-selected MDR subline cells KB-V1. actives 3.4% (n = 400,000). Potency, µM (series often up to 46.1 µM), hits mostly cytotoxic. KB-V1 MDR cells viability, CellTiter-Glo, 72 h; also: potency is read from the fitted curve at half-maximal effect; % is scaled to controls: 0 for no effect and ±100 for the full control effect; nearly all actives have a fitted effect of over 60% in size
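In this primary screen, KB-V1 cells overexpressing P-gp are incubated with library compounds (lowest to highest concentration) for 72 h at 37 degrees C before a luminescent ATP viability read.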
KCNH2 3.1 inh – qHTS for Inhibitors of KCHN2 3.1: Mutant qHTS | actives 0.95% (n = 340,000) | Potassium voltage-gated channel subfamily H member 2, brain isoform KCNH2 3.1 (human) | U2OS KCNH2 3.1, thallium flux FluxOr; hits give low values | activity change, % (tested at about 1.8 µM);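 active = maximum activity change below -70%; inconclusive = maximum activity change from -70% to -50%; inactive = maximum activity change above -50%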;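 also: thallium influx rate constant from kinetic fluorescence after stimulation buffer; % is scaled to controls: 0 for no effect and ±100 for the full control effect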
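Steps: virus added to U2OS suspension (4 h, RT, dark); medium with 10% FBS added, cells plated, 37 C overnight; FluxOr/Red40 loading buffer 45 min RT; stimulation buffer, 2 min kinetic read; rate constant normalized.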
KB-3-1 tox – qHTS assay for MDR1-selective chemotherapeutics: Primary screen using the parental adenocarcinoma cell KB-3-1; KB-3-1 viability, CellTiter-Glo ATP luminescence, 72 h; Potency, µM (highest dose often 46.1 µM), actives largely listed as cytotoxic; AID 1347075, 2019; actives 1.4% (n = 400,000); also: potency is read from the fitted curve at half-maximal effect; % is scaled to controls: 0 for no effect and ±100 for the full control effect; nearly all actives have a fitted effect of over 60% in size
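Parental KB-3-1 viability, qHTS format: 72 h compound exposure, 37 °C; CellTiter-Glo; media-only wells and DMSO plates as controls; concentration-effect fits on corrected data.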
MCF10A rerep – A quantitative high throughput screen for small molecules that induce DNA re-replication in MCF 10a normal breast cells; MCF 10A DNA re-replication, Hoechst nuclear intensity, 48 h; Potency, µM (series often up to 46.1 µM), inactives show at the highest dose activity, positive = re-replication, hits mostly activators; actives 2.9% (n = 350,000); AID 624296, 2012; also: potency is read from the fitted curve at half-maximal effect; % of control where 0% means no effect; nearly all actives have a fitted effect of over 50% in size
* marks the source's active call; other numbers are inactive results; i = inactive; ? = inconclusive; . = no result given. Unless noted, calls follow the shape of the dose curve; as a rule, active = well fitted curve in the direction sought with a large enough effect; inconclusive = small, poorly fitted or top-dose-only effect, or another doubt; inactive = no such curve, though single readings can be large; an effect the other way counts as inactive or inconclusive.

SMILES	SW480 rereplic	hERG WT inh	KB-V1 MDR tox	KCNH2 3.1 inh	KB-3-1 tox	MCF10A rerep
CC(=O)c1cc2ccc(O)cc2oc1=O	18.4µM*	1.4	i	-0.8	i	20.6µM*
COc1ccccc1-n1nnnc1SCC(=O)NCC1(N2CCCCC2)CCCCC1	-11.0%	10.7	i	9.9	i	-4.2%
O=C(Cn1ncc2c3ccccc3n(Cc3ccccc3)c2c1=O)N1CCN(c2ncccn2)CC1	3.7%	-7.8	5.17µM*	-9.8	?	16.1%
Cc1ccc(-c2nn(-c3ccccc3)cc2/C=C2\SC(=S)N(CC(=O)O)C2=O)cc1	-26.9%	-20.0	i	-0.7	i	13.2%
CC(=O)Nc1ccc(S(=O)(=O)Nc2cccc(-c3cn4c(n3)SCC4)c2)cc1	0.5%	-36.4	i	22.1	i	-5.1%
C=CCn1c(Cc2cccs2)nnc1SCC(=O)c1ccc2ccccc2c1	27.4%	-23.0	?	-6.5	i	11.6µM*
COc1ccccc1N1CCN(C(=O)c2cc3c(=O)oc4ccccc4c3s2)CC1	.	.	i	.	i	.
Cc1cccn2c(=O)c3cc(C(=O)NCCN4CCOCC4)c(=N)n(Cc4ccc(F)cc4)c3nc12	?	-11.5	?	8.9	16.4µM*	2.31µM*
CC(C)CC(C(=O)NC(C)(C)C)N(Cc1ccccc1Cl)C(=O)c1snc(C(N)=O)c1N (stereo unspecified)	9.8%	-22.1	i	-1.4	i	-5.3%
COc1ccc(/C=C/c2ccnc3ccccc23)cc1	.	.	i	.	i	.
O=c1c2ccccc2sn1-c1ccccc1	11.6µM*	-1.5	i	-12.2	?	9.2µM*
COc1ccccc1N1CCN(C(c2ccccc2Cl)c2nnnn2C(C)(C)C)CC1 (stereo unspecified)	?	-34.5	?	35.2	?	26.6%
COc1ccc(O)c(C(=O)CC(=O)c2ccncc2)c1	-18.6%	-0.2	9.2µM*	1.9	i	-8.1%
CN(C)/C=N/C(=S)Nc1ccc(Cl)cc1	-5.7%	3.3	i	4.3	i	-0.1%
COC(=O)c1sc(S(=O)(=O)N2CCN(c3ccccc3)CC2)c(C(=O)OC)c1C	-4.8%	-1.9	8.2µM*	-5.0	i	12.3%
CCOC(=O)C1CCN(S(=O)(=O)c2ccc(C)c(C)c2)CC1	?	1.3	i	-12.4	i	4.8%
CNC(=O)OCc1nc(SSC(C)(C)C)n(C)c1COC(=O)NC	4.11µM*	14.1	i	10.8	?	2.91µM*
O=C(Cn1ncc(Cl)c(Cl)c1=O)N1CCc2ccccc21	-2.2%	-6.0	?	-43.7	?	10.3µM*
CCc1ccc(C(=O)Cn2ncc(Cl)c(Cl)c2=O)cc1	7.31µM*	6.1	?	-7.6	7.31µM*	5.8µM*
Cc1cccc(N=Nc2ccc(O)c3ncccc23)c1	-64.2%	-9.4	i	-0.1	?	?
COc1ccc(CCNc2cc(-c3ccccc3)nc3ncnn23)cc1	-43.2%	7.6	2.59µM*	-4.5	?	-3.5%
COc1cc2c(cc1OC)CN(C(=O)/C=C/c1cc(OC)c(OC)c(OC)c1)CC2	0.9%	-0.7	?	-1.0	i	5.9%
CN(C1=C(N2CCOCC2)C(=O)c2ccccc2C1=O)c1ccccc1	5.8%	-3.0	11.6µM*	5.3	i	9.7%
CCc1nc2c(OCc3ccccc3)cccn2c1N(C)C(=O)COc1ccccc1	.	.	i	.	i	.
COc1ccc(CC(=O)Nc2ccccc2C(=O)N2CCOCC2)cc1OC	0.581µM*	-7.0	i	-10.4	i	-10.6%
SMILES	SW480 rereplic	hERG WT inh	KB-V1 MDR tox	KCNH2 3.1 inh	KB-3-1 tox	MCF10A rerep
O=C(OCC(=O)c1c[nH]c2ccccc12)c1ccc([N+](=O)[O-])s1	20.6µM*	-4.6	?	-1.8	i	-12.2%
CCc1ccc(-c2cc(C)no2)cc1S(=O)(=O)N1CCN(c2ccc(OC)cc2)CC1	23.8%	9.7	?	-19.7	?	11.3%
COC(=O)CC1(C(=O)OC)Oc2ccc(Br)cc2C(=O)N1c1cc(Cl)c(Cl)cc1Cl (stereo unspecified)	?	-0.3	10.3µM*	-7.3	?	-8.3%
Cc1ccc2c(c1)C(=O)C(=O)N2CC1COc2ccccc2O1 (stereo unspecified)	23.1µM*	9.4	20.6µM*	-38.0	?	?
CC(CN1CCOCC1)OC(=O)c1ccc2c(c1)OCCO2 (stereo unspecified)	1.1%	-261.6*	i	19.7	i	0.1%
Cc1cc(N2CCC(C)CC2)nc(-c2ccccc2O)n1	-7.5%	.	i	5.9	i	21.4%
Cc1ccnc(NC(=S)N2CCN(c3ccc(Br)cc3)CC2)c1	.	.	i	.	i	.
CC(=O)NC(c1cccc([N+](=O)[O-])c1)c1ccc2cccnc2c1O (stereo unspecified)	?	15.7	?	-1.3	3.66µM*	14.6µM*
O=C(Nc1ccc(Cl)c(S(=O)(=O)N2CCOCC2)c1)c1ccccc1-c1ccc(C(F)(F)F)cc1	4.4%	1.0	?	-11.6	?	10.6%
Cc1ccc(N=Cc2cc(Cl)cc(Cl)c2O)nc1	18.4µM*	-333.3*	i	1.6	i	?
O=S(=O)(NCc1nnnn1-c1ccc(F)cc1)c1ccc(F)cc1	.	-10.8	i	9.1	i	.
COc1ccc(C(=O)Nc2nnc(C3=COCCO3)o2)cc1	18.3%	3.7	i	1.2	i	3.1%
COc1ccc(C(=O)CC(=O)c2ccc(OC)cc2)cc1	1.4%	-0.8	?	-5.8	i	4.3%
CCc1nc2c(OCC(=O)c3ccc(Cl)cc3Cl)cccn2c1N(C=O)Cc1ccc(OC)cc1	.	.	?	.	i	.
COC(=O)c1c(NC(=O)CC2Nc3ccccc3NC2=O)sc(C)c1C (stereo unspecified)	3.9%	1.2	?	1.9	i	10.3µM*
Cc1cc(C)c(S(=O)(=O)Nc2cnc3ccccc3c2)c(C)c1	2.7%	-2.8	14.6µM*	8.1	i	12.6%
Cc1ccc(-n2cc(CN3CCC(CO)(Cc4cccc(C(F)(F)F)c4)CC3)cn2)cc1	-3.6%	-84.2*	?	-98.7*	?	22.8%
